The list is not random: actives were taken first. Their share in the collection is about 1.3%.
gsp ag – qHTS for Agonist of gsp, the Etiologic Mutation Responsible for Fibrous Dysplasia/McCune-Albright Syndrome: qHTS; gsp mutant cells, cAMP HTRF, 30 min; Potency, µM (doses to about 76.9 µM), inactives show at the top dose activation (cAMP increase), usual class: activators; AID 624287, 2012; 340,000 compounds, 0.13% hits; active means well fitted activation curve with a large enough effect; inconclusive means small, poorly fitted or top-dose-only effect, or another doubt; inactive means no such curve, though single readings can be large or run the other way; cell line not stated here;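 further: phosphodiesterase inhibitor Ro 20-1724 added with compounds to block cAMP breakdown; potency means the concentration at half of the fitted maximal effect; nearly all actives have a fitted effect of over 60% in size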
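Cells stably selected in G418 were plated at 2000/well, grown 16-24 hr, then given compounds in DMSO with the PDE inhibitor […] (300 uM solution added) for 30 min at 37C; cAMP was read by HTRF.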
pAkt inh – HTS Assay for Inhibitors of Akt Phophorylation: Primary Screen; activity change, % for hits at 50 µM; 360,000 compounds, 0.32% hits; Neuro2A IGF-stimulated pAkt S473 HTRF, 20 min; active compounds read low; AID 651550, 2012; in the data active means activity change below about -80%; inconclusive means mostly about -51% to -80%; further: on the % scale 0 is the no-effect control and ±100 the full control effect
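Single-point screen (50 µM final compound) in Neuro2A cells stimulated 20 min with 6 nM IGF at 37 deg C. After lysis, Ser473-phosphorylated Akt read by HTRF (ex 330 nm, em 615/665 nm) as the 665/615 ratio.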
RXFP1 antagonist – qHTS Assay for Antagonists of the Relaxin Receptor RXFP1. Relaxin receptor 1 (Homo sapiens), Q9HBX9. HEK293-RXFP1, relaxin-stimulated cAMP HTRF, 30 min; active compounds read low. activity change, negative = inhibition, % at 57.5 µM. 350,000 compounds, 0.59% hits;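 active means activity change of -60% or lower, but not beyond a set lower limit; inconclusive means change between -60% and -40%, or beyond the set limit; inactive means change above -40%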; further: on the % scale 0 is the no-effect control and ±100 the full control effect
gsp antag – qHTS for Antagonists of gsp, the Etiologic Mutation Responsible for Fibrous Dysplasia/McCune-Albright Syndrome: qHTS | gsp-mutant cells, cAMP HTRF, 30 min | Potency, µM (series often up to 76.9 µM), for inactives: top-dose activity change, negative = inhibition, actives largely listed as inhibitors | 340,000 compounds, 0.4% hits | AID 624288, 2012; calls by dose curve; cell line not stated here;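 further: intracellular cAMP measured with PDE inhibitor Ro 20-1724 present during compound exposure; potency means the concentration at half of the fitted maximal effect; on the % scale 0 is the no-effect control and ±100 the full control effect; nearly all actives have a fitted effect of over 65% in size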
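Cells in G418 medium, seeded 16-24 h, 37C; buffer exchange to DPBS + 1 mM CaCl2, 0.5 mM MgCl2, 0.05% BSA; cpds in DMSO + […] (300 uM stock), 30 min 37C; HTRF cAMP detection.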
RXFP1 agonist – qHTS Assay for Agonists of the Relaxin Receptor RXFP1; Relaxin receptor 1 (Homo sapiens), Q9HBX9; HEK293T-RXFP1 cAMP TR-FRET, 30 min; response scale: percent of porcine relaxin response, buffer zero; Potency, µM (highest dose often 57.5 µM), inactives show at the top dose activation, actives largely listed as activators; 370,000 compounds, 0.3% hits; AID 2676, 2010; active means well fitted activation curve with a large enough effect; inconclusive means small, poorly fitted or top-dose-only effect; further: potency means the concentration at half of the fitted maximal effect; on the % scale 0 is the no-effect control and ±100 the full control effect; nearly all actives have a fitted effect of over 60% in size
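Agonist response is measured as cAMP accumulation in an RXFP1-transfected HEK293T line under PDE4 inhibition. Values are scaled between buffer-only and 29 nM porcine relaxin, and EC50s come from standard Hill equation fits.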
TSHR antagonist – Antagonists of the Thyroid Stimulating Hormone Receptor: HTS campaign. TSHR-expressing cells, TSH-stimulated cAMP HTRF, 2 h; active compounds read low. AID 504810, 2011. 330,000 compounds, 0.2% hits. Thyrotropin receptor (Homo sapiens), P16473. activity change, negative = inhibition, % at 11.5 µM;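 active means activity change below a set negative limit, meaning inhibition stronger than a set level, cut at about -70% in these data; inconclusive means activity change between two set negative limits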; further: on the % scale 0 is the no-effect control and ±100 the full control effect
Target sequence (P16473 whole entry, looked up): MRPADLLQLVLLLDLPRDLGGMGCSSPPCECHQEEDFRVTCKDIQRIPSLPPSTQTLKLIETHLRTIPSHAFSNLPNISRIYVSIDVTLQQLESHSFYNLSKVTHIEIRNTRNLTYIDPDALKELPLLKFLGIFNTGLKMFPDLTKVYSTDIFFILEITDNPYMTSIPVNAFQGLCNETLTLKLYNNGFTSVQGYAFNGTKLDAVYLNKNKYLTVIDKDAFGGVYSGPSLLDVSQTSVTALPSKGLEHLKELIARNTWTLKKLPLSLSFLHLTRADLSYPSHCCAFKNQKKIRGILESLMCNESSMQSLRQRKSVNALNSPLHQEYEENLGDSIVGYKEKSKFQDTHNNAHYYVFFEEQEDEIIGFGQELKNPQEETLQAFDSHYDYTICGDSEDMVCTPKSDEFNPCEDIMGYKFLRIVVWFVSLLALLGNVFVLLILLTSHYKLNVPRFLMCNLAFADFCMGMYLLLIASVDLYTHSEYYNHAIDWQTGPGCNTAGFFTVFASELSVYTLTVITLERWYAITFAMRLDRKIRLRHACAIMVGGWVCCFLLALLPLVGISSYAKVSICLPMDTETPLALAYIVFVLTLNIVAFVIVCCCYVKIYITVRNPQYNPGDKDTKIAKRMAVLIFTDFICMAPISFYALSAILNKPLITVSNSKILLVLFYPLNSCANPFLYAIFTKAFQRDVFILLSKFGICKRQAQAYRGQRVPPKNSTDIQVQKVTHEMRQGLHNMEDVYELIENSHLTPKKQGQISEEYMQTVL
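Competitive HTRF cAMP read-out (cryptate anti-cAMP antibody, cAMP-d2; 30 min, room temperature) in freshly harvested TSHR cells. Compounds added before TSH at EC80 (4nM final), followed by 2 hours' incubation at 37 deg C.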
Starred values were filed as active, the others as inactive; i = inactive; ? = inconclusive; . = no result shown; [ ] = remark or other dose.

SMILES	gsp ag	pAkt inh	RXFP1 antagonist	gsp antag	RXFP1 agonist	TSHR antagonist
O=C(OCC(=O)N1CCOCC1)c1cccc(F)c1	-21%[15.4 µM]	i	-1	7%	-1%	25
COc1cc2nc(SCC(=O)Nc3cccc(C)c3)n3nc(CCn4c(C)nc5ccccc54)nc3c2cc1OC	.	.	-4	.	18µM*	.
O=C1OC2(c3ccccc31)c1cc(I)c(O)c(I)c1Oc1c2cc(I)c(O)c1I	.	.	.	.	-35%	-114*
C[C@@H]1CN([C@H](C)CO)C(=O)CCCn2nncc2CO[C@H]1CN(C)S(=O)(=O)c1ccccc1	-115%	i	-6	.	.	.
O=C(CSc1nnc2c(n1)[nH]c1ccccc12)N1CCCCC1	?	i	-5	0%	3%	-1
CC1=NN(C(C#N)c2ccc(F)cc2)C(c2ccccc2)C1 (stereo unspecified)	-16%[15.4 µM]	i	-4	-3%	3%	19
Cc1ccc(/C=C/C(=O)NC(=S)Nc2ccc(S(=O)(=O)Nc3cc(C)on3)cc2)cc1	0%	i	-9	35µM*	0%	-24
CCc1cc2c(CN3CCN(C)CC3)cc(=O)oc2cc1O	?	i	1	0%	4%	1
CCCN1C(=O)S/C(=C/c2ccc(N3CCOCC3)o2)C1=O	-43%	i	-92*	-11%	-5%	14
COc1ccc(OC)c(CNC(=O)c2ccc(Sc3ccc(Cl)cc3)c(NC(C)=O)c2)c1	.	.	-27	.	0%	.
CC(OC(=O)c1ccc2c(c1)OCCO2)C(=O)NC1CCCCC1C (stereo unspecified)	12%[15.4 µM]	i	-72*	9%	0%	-3
CC(C)CCn1c(=O)c2sccc2n2c(CCCC(=O)N3CCN(c4ccccn4)CC3)nnc12	?	i	-13	-16%	7%	5
O=C(O)c1cnn(-c2nc(-c3ccc(Br)cc3)cs2)c1C(F)(F)F	?	i	18	-11%	25%	-17
CSCc1ccc(C(=O)OCc2nc3ccccc3s2)o1	-4%	i	-9	5%	.	-12
CCN(CC)CCSc1c(C(C)C)cnc2c1c(=O)n(C)c(=O)n2C	.	.	3	.	20%	.
COc1ccc(NC(=O)CCCn2c(=O)[nH]c3ccccc3c2=O)cc1	0%	-110%*	-11	15%	0%	-5
C(=N\Nc1nc2ccccc2[nH]1)/c1ccccn1	-11%	i	10	2%	-1%	-6
Cc1cccc(N=Cc2cc(Br)cc(Cl)c2O)c1	3%[15.4 µM]	i	-64*	-34%	9%	-6
CCc1ccc(/C=C/C(=O)c2ccc(N3CCOCC3)cc2)cc1	-4%[15.4 µM]	i	-92*	-15%	-3%	-22
CCc1ccc(N2CC(C(=O)OCC(=O)Nc3cc(C)on3)CC2=O)cc1 (stereo unspecified)	0%	-89%*	-10	-16%	0%	-1
CCOC(=O)N1CCN(c2nc(-c3ccc(F)cc3)cs2)CC1	-35%	i	-12	32µM*	-1%	1
Cc1ccc(S(=O)(=O)N2CCC(C(=O)NC3CCCC3)CC2)cc1Cl	-11%[15.4 µM]	i	7	8%	0%	10
CC1(C)c2ssc(=S)c2-c2ccccc2N1C(=O)c1ccco1	3%	i	-2	-14%	0%	-74*
Cc1ccnc(Nc2nc(-c3ccc(F)cc3)cs2)c1	2%[15.4 µM]	i	-66*	-27%	0%	?
CCCN(CC(=O)Nc1cccc(Br)c1)CC(=O)Nc1ccc(F)c(F)c1F	?	i	-6	50µM*	1%	-41
SMILES	gsp ag	pAkt inh	RXFP1 antagonist	gsp antag	RXFP1 agonist	TSHR antagonist
CCOC(=O)CNC(=O)CSc1nc(-c2ccccc2)ns1	-16%[15.4 µM]	i	-7	-1%	-1%	6
Cc1c(C(=O)/C=C/N(C)C)nnn1-c1ccc(Cl)cc1Cl	0%[15.4 µM]	i	-64*	-1%	5%	13
CCOC(=O)c1nc(C)sc1-c1ccnn1S(=O)(=O)c1ccccc1C(F)(F)F	16%[15.4 µM]	i	-2	-13%	-1%	-3
Cc1nc2ccccn2c1C(=O)NNC(=S)Nc1ccccc1	-3%	i	-89*	-7%	6%	-1
Cc1ccc(C(=O)Nc2cccc(Oc3ccccc3)c2)o1	25%	i	-72*	-9%	-2%	-4
O=C(Cn1nc(-c2ccc3c(c2)OCCO3)ccc1=O)Nc1ccc(-n2cnnn2)cc1	-31%	i	0	3%	-2%	24
CC(C)(C)c1ccc2c(c1)OC(C(=O)N/N=C\c1ccccn1)CO2 (stereo unspecified)	-46%	i	-61*	3%	-2%	-10
CC(C)(C)c1cc(C(=O)NCc2ccccc2)ccn1	-31%	-88%*	-11	-14%	2%	29
Nc1ccn(C2CO[C@H](CO)O2)c(=O)n1 (stereo partly specified)	.	.	14	.	.	.
CCC(C(=O)NCCc1ccco1)n1nc(C)c2c(C)n(-c3ccccc3)nc2c1=O (stereo unspecified)	2%	i	-11	-8%	2%	6
Cc1ccc(CN(Cc2ccco2)C(=O)COc2ccc(C)c(C)c2)cc1	.	.	.	.	0%	.
CN(Cc1ccc(-n2cccn2)cc1)C(=O)c1cnn2c1NC(c1ccco1)CC2C(F)(F)F (stereo unspecified)	0%	i	.	32µM*	3%	0
CCOc1cc(/C=N\NC(=O)OC)ccc1OC(=O)c1ccco1	-65%	i	-64*	0%	6%	13
Cc1ccccc1CNC(=O)Nc1cccs1	1%	i	-9	-1%	1%	-7
CC1CCN(S(=O)(=O)c2ccc(Cl)cc2)CC1	-2%	i	7	50µM*	0%	-8
CC1CCCN(S(=O)(=O)c2ccc3c(c2)OCCO3)C1 (stereo unspecified)	-32%	i	-7	.	.	.
CN(c1ccc(O)cc1)c1nc(O)c(C2=c3ccccc3=NC2=O)s1	7%	i	-13	14µM*	.	.
